The results in this text go back to PubChem BioAssay (EPA / NIEHS).

Test [1] can be described thus: ATG_NFI_CIS: Attagene CIS-FACTORIAL HepG2 Assay for human Nuclear Factor I (NFI) (AID 2282989). Particulars: HepG2 cis-regulatory reporter, NFI response element transcription; actives raise or lower the signal. The essentials: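 HepG2 cells transiently transfected with cis-element-driven multiplexed reporter transcription units, dosed for 24 h. Reporter mRNA quantified by RT-PCR, fluorescent labelling, HpaI digestion and capillary electrophoresis; bidirectional fit versus DMSO baseline.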

For test [2], the target named is Myc proto-oncogene protein (Homo sapiens) (UniProt P01106). The test can be described thus: ATG_Myc_CIS: Attagene CIS-FACTORIAL HepG2 Assay for human Myelocytomatosis (Myc) Proto-Oncogene Transcription Factor (AID 2282990). Particulars: HepG2, Attagene cis-reporter transcription factor activity; actives raise or lower the signal. The essentials:
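Read-out: fluorescent reporter mRNA fragments resolved by capillary electrophoresis after RT-PCR. Human HepG2 liver cells carried transfected cis-element reporter units and were dosed for 24 h. Gain or loss of signal fitted relative to DMSO baseline.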

Test [3] can be described thus: ATG_NF_kB_CIS: Attagene CIS-FACTORIAL HepG2 Assay for human Nuclear Factor Kappa B (NF-kB) (AID 2282991). The settings on record: HepG2 Attagene cis-factorial NF-kB reporter mRNA; actives raise or lower the signal. The essentials:
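Endogenous transcription factor activity in HepG2 was captured via cis-regulated reporter constructs; after 24 h dosing, reporter mRNA was reverse-transcribed, amplified, fluorescently labelled and sized by capillary electrophoresis, with activity fitted bidirectionally relative to DMSO.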

A short description of test [4]: ATG_NRF2_ARE_CIS: Attagene CIS-FACTORIAL HepG2 Assay for human Nuclear Factor Erythroid 2 Related Factor 2 (NFR2) response to Antioxidant Response Elements (ARE) (AID 2282992).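 On AC50: reporter mRNA level measured by RT-PCR and capillary electrophoresis fluorescence.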 Particulars: HepG2 Attagene ARE/NRF2 reporter, transcription factor activity; actives raise or lower the signal. The essentials:
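Readout: reporter mRNA quantified by RT-PCR plus FAM-labelled primer extension, HpaI digestion and capillary electrophoresis, 24 h after dosing transfected HepG2 cells. Gain or loss of signal is fitted bidirectionally against DMSO baseline.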

A short description of test [5]: ATG_Oct_MLP_CIS: Attagene CIS-FACTORIAL HepG2 Assay for human Octamer-Binding Transcription Factor (Oct) (AID 2282993). The settings on record: HepG2 Attagene cis-factorial Oct reporter, mRNA; actives raise or lower the signal. An outline of the steps: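 HepG2 cells transiently transfected with cis-promoter-driven multiplexed reporter transcription units, dosed for 24 h. Reporter mRNA quantified by RT-PCR, fluorescent labelling, HpaI digestion and capillary electrophoresis; bidirectional fits versus DMSO baseline.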

Test [6] deals with Cellular tumor antigen p53 (Homo sapiens) (UniProt P04637). The experiment in a line: ATG_p53_CIS: Attagene CIS-FACTORIAL HepG2 Assay for human p53 Transcription Factor (AID 2282994). Particulars: HepG2 p53 cis-element reporter, Attagene mRNA; actives raise or lower the signal. The essentials: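 Read-out: reporter mRNA by RT-PCR plus capillary electrophoresis with fluorescence detection. Human HepG2 liver cells carried transfected multi-reporter cis-element constructs, dosed 24 h. Gain or loss of signal fitted bidirectionally against DMSO control.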
Sequence of Cellular tumor antigen p53 (Homo sapiens) (P04637 whole entry, looked up): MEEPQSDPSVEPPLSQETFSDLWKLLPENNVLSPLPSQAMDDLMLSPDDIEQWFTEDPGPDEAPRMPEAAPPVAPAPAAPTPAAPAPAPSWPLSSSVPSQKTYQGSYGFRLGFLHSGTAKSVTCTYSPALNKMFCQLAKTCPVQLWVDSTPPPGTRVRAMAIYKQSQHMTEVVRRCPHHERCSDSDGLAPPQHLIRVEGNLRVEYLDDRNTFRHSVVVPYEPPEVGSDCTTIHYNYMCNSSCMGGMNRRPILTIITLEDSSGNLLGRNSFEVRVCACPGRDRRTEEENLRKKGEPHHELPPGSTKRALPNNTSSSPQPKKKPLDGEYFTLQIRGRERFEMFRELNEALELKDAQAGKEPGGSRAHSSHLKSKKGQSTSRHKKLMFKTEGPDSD

Test [7] addresses human Peroxisome Proliferator-activated Receptor alpha (PPARa), PPARA (gene 5465) (UniProt Q07869). The experiment in a line: ATG_PPARa_TRANS: Attagene TRANS-FACTORIAL HepG2 Assay for human Peroxisome Proliferator-activated Receptor alpha (PPARa) (AID 2283001; active means hit-call score of the fitted dose curve at least 0.9, where 1 is the maximum;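 on AC50: potency for gain of reporter signal over DMSO so agonist or activator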). The essentials: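 Transient HepG2 transfection, GAL4-UAS reporters, NR-Gal4 chimeras; 24 h compound exposure. Readout: reporter transcripts by RT-PCR, 6-FAM primer extension, HpaI digest, capillary electrophoresis. Positive direction vs DMSO baseline.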

Test [8] can be described thus: BSK_3C_TissueFactor: BioMAP Diversity Plus: 3C Assay for Tissue Factor Biomarker Activity (AID 2282997). Particulars: BioMAP 3C HUVEC, tissue factor biomarker readout; actives raise or lower the signal. An outline of the steps: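 Cells used were primary human umbilical vein endothelial cells. They were dosed with chemical, and after 24 h Tissue Factor was quantified by ELISA. Curves were fitted bidirectionally with DMSO as baseline.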

The nature of test [9]: BSK_3C_uPAR: BioMAP Diversity Plus: 3C Assay for Urokinase-type plasminogen activator receptor (uPAR) Biomarker Activity (AID 2282998). Particulars: BioMAP 3C HUVEC, uPAR biomarker ELISA; actives raise or lower the signal. The essentials:
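Human umbilical vein endothelial primary cells were exposed to test chemical for 24 h. Cell-surface uPAR was then quantified by ELISA, and responses were fitted bidirectionally against DMSO as negative control and baseline.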
A general note: ELISA stands for enzyme-linked immunosorbent assay.

Test [10] is described as follows: BSK_4H_Eotaxin3: BioMAP Diversity Plus: 4H Assay for Eotaxin 3 Biomarker Activity (AID 2283000).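 On outcome: CCL26 protein level quantified by ELISA in parallel with SRB cytotoxicity check.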 Particulars: primary human endothelial cells (HUVEC); actives raise or lower the signal. An outline of the steps: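 Endothelial primary cells (human umbilical vein) exposed to compound for 24 h. ELISA detection of Eotaxin-3.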

Results filed as inconclusive are left out. Calls of active or inactive are those of the source. How the source made its calls, unless noted: active means hit-call score of the fitted dose curve at least 0.9, where 1 is the maximum; inactive means score below 0.9.

Sequence of human Peroxisome Proliferator-activated Receptor alpha (PPARa), PPARA (gene 5465) (Q07869 whole entry, looked up, the tested form may be a part): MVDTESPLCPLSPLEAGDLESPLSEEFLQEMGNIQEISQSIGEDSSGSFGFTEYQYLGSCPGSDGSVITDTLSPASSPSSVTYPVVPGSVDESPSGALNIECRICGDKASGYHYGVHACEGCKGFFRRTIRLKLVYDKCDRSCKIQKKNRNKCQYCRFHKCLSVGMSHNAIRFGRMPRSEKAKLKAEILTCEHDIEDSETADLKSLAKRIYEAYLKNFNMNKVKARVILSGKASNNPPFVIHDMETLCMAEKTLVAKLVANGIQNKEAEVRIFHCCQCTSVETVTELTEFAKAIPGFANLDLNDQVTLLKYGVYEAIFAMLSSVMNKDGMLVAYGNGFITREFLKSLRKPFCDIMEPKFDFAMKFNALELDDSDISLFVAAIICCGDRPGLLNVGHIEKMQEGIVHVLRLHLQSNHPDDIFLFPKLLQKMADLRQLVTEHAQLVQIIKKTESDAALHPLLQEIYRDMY
Sequence of Myc proto-oncogene protein (Homo sapiens) (P01106 whole entry, looked up, the tested form may be a part): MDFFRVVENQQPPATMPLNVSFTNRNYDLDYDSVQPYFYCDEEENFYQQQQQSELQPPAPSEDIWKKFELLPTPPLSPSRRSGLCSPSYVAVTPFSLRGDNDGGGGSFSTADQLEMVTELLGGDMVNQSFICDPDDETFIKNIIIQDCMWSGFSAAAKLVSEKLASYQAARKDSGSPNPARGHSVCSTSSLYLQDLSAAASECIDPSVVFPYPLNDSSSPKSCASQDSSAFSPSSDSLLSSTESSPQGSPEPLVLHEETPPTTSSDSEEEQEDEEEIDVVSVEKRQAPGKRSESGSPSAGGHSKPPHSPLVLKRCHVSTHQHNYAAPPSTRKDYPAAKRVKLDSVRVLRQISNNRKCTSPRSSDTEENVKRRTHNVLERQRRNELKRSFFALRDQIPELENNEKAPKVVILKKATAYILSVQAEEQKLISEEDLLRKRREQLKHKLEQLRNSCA

As to `O=S(=O)(Oc1ccc(Cl)cc1Cl)c1ccccc1`, the call in test [1], in test [2], in test [3] and in test [5] was inactive. The AC50 (as a rule, the concentration giving half of the maximal activity seen) in [4] was 11.5 µM (active).

As for `O=C1CCCC1`, the call in test [1], in test [2], in test [3], in test [4], in test [5] and in test [6] was inactive.

For the compound `O=CC1CC1`, the call in test [1], in [2], in [3], in test [4] and in [5] was inactive.

As for `C[C@]12CCC(=O)C=C1CC[C@@H]1[C@@H]2C(=O)C[C@@]2(C)[C@H]1CC[C@]2(O)C(=O)CO`, the compound was classed as inactive in test [1], in test [2], in test [3], in [4], in test [5] and in test [6].

As to `C=C(C)c1cccc(C(C)(C)N=C=O)c1`, the compound was called inactive in test [1], in test [2], in [3], in [4], in [5] and in test [6].

As to `Cc1oncc1C(=O)Nc1ccc(C(F)(F)F)cc1`, the result in [1], in [2], in test [3], in test [5] and in test [6] was inactive. Further, the AC50 in test [4] was 100 µM (active).

On to `CC(=O)Oc1ccc(C)cc1`, for which the call in test [1], in test [2], in test [3], in test [5], in test [6] and in test [7] was inactive. The AC50 in test [4] is 19.6 µM (active).

As to `COc1ccc(C(Cl)=C(c2ccc(OC)cc2)c2ccc(OC)cc2)cc1`, the outcome in test [1], in test [2], in [3], in test [4], in test [5] and in [6] was inactive.

With `CC(=O)C=CC1C(C)=CCC(C)C1(C)C` (configuration not stated), the call in [1], in test [2], in test [3], in [5] and in test [6] was inactive. Also, the AC50 in [4] was 27.8 µM (active).

On to `O=c1cc[nH]c(=S)[nH]1`, for which the compound was classed as inactive in [1], in [2], in [3], in test [4], in [5] and in [6].

With `CCO[Si](CCCN=C=O)(OCC)OCC`, the result in test [1], in test [2], in [3], in test [4], in test [5] and in test [6] was inactive. Besides, the result in test [8], in test [9], in [10] and in [7] was inactive.

Consider `CC(C)=CCC[C@H](C)CCO`, for which the result in [1], in [2], in test [3], in test [4], in test [5] and in test [6] was inactive.

Take `C=CC(=O)OCC(Br)CBr` (configuration not stated): the AC50 is 163 µM (active) in test [1]; 56.6 µM (active) in [3]; 24.8 µM (active) in [4]; 165 µM (active) in [6]; 20 µM (active) in test [8]; 34.2 µM (active) in test [9]. The AC50 in test [10] was 20 µM (active); in [7] it was 144 µM (active). The result in test [2] and in test [5] was inactive.

Regarding `CCO[Si](C)(OCC)OCC`, the compound was classed as inactive in [1], in test [2], in test [3], in test [4], in [5] and in test [6]. For the same compound, the result in test [8], in [9] and in test [10] was inactive.

`C/C=C\C/C=C/CCCCCCCCOC(C)=O`: the compound was called inactive in test [1], in test [2], in test [9] and in test [7]. For the same compound, the AC50 is 42.8 µM (active) in test [3]; 26.8 µM (active) in [4]; 39.5 µM (active) in test [5]; 162 µM (active) in [6]; 9.54 µM (active) in test [8]; 28.9 µM (active) in test [10].

Turning to `CCCOC(=O)CCCCC(=O)OCCC`, the compound was classed as inactive in test [1], in test [2], in test [3], in test [4], in [5] and in test [6]. Besides, the compound was called inactive in test [7].

Turning to `COC(=O)c1cc(Cl)ccc1[N+](=O)[O-]`, the call in [1], in [2], in [3], in [5] and in test [6] was inactive. For the same compound, the AC50 in test [4] is 48 µM (active).

Turning to `O=c1n(CCO)c(=O)n(CCO)c(=O)n1CCO`, the outcome in test [1], in test [2], in [3], in test [4], in test [5] and in test [6] was inactive.

`CCOC(=O)N1CCC(=C2c3ccc(Cl)cc3CCc3cccnc32)CC1`: the result in [1], in [2], in test [3], in test [4] and in test [5] was inactive. In addition, the AC50 in [6] is 7.13 µM (active).

For `Nc1ccc(-c2ccc(F)cc2)cc1`, the outcome in test [1], in test [2], in [3], in test [4], in [5] and in test [6] was inactive.

Consider `CCCCC/C=C\C/C=C\CCCCCCCC(=O)OC`, for which the call in test [1], in test [2] and in test [5] was inactive. Moreover, the AC50 in test [3] was 37 µM (active); in test [4] it was 32.5 µM (active); in test [6], 180 µM (active); in [8], 20 µM (active); in test [9], 33.7 µM (active); in [10], 34 µM (active). Moreover, the AC50 in [7] was 32 µM (active).

Consider `O=S(=O)(O)c1cc(S(=O)(=O)O)c2ccc3c(S(=O)(=O)O)cc(S(=O)(=O)O)c4ccc1c2c43`, for which the compound was classed as inactive in test [1], in test [2], in [3], in test [4], in test [5] and in [6].

`CCN(CCO)c1cccc(C)c1`: the compound was classed as inactive in test [1], in test [2], in test [3], in test [4], in test [5] and in test [6].

In the case of `C=C[C@](C)(O)CC[C@@H]1[C@@]2(C)CCCC(C)(C)[C@@H]2CC[C@@]1(C)O`, the outcome in test [1], in [2], in test [3], in [5] and in test [6] was inactive. Besides, the AC50 in test [4] was 6.58 µM (active).

As for `CCC(=O)Oc1ccc(/C(CC)=C(\CC)c2ccc(OC(=O)CC)cc2)cc1`, the AC50 in [1] is 25.2 µM (active); in test [3], 33.7 µM (active); in test [6], 27.9 µM (active). Also, the call in [2], in [4] and in test [5] was inactive.

For `COCc1c(C(C)C)nc(C(C)C)c(/C=C/[C@@H](O)C[C@@H](O)CC(=O)O)c1-c1ccc(F)cc1`, the compound was classed as inactive in test [1], in test [2], in [3], in test [4], in test [5] and in test [6]. The result in [7] was inactive. The AC50 in test [8] is 5.66 µM (active); in test [9], 0.0342 µM (active); in test [10] it was 0.0266 µM (active).

Turning to `C=COCCCC`, the outcome in test [1], in test [2], in test [3], in test [4], in test [5] and in [6] was inactive.

Regarding `OC1CCCCCCCCCCC1`, the result in [1], in test [2], in test [3], in test [4], in test [5] and in [6] was inactive.

As to `C=C[Si](C)(C)O[Si](C)(C)C=C`, the compound was called inactive in [1], in test [2], in [3], in test [4], in [5] and in [6].
